PubChem BioAssay AID1259313 (Sanford-Burnham Center for Chemical Genomics, 2017)
Hit rate of the full screen: of about 340,000 compounds, about 8,500 (2.5%) were called active. The sample holds actives, similar compounds and a random draw of the others, so the mix is not that of the screen.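 The calls were made as follows: active = melting temperature shift of at least 10% of the positive control shift, at one fixed dose; inactive = the rest.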

Each compound was assayed on Glutamate receptor ionotropic, NMDA 3A (GRIN3A) ligand-binding domain (assay: NR3A LBD thermal stabilization by compounds – biophysical, differential scanning fluorimetry, uHTS, primary screen (AID 1259313)). Conditions: at 25 µM, stronger effect = higher value, 0% = protein alone, 100% = glycine-bound protein.
For O=C(N/N=C/c1c[nH]c2ccccc12)c1ccccc1O, the Tm shift relative to glycine control was 37% (active). CC[C@@H](C)[C@H](NC(=O)CCc1c(C)c2cc3c4c(oc3c(C)c2oc1=O)CCCC4)C(=O)O was tested, and the Tm shift relative to glycine control was 1.33% (inactive). For Cc1onc(-c2ccccc2Cl)c1C(=O)OCC(=O)c1ccccc1, the Tm shift relative to glycine control was -1.07% (inactive). O=C(NCC(O)c1ccc([N+](=O)[O-])cc1)C1CCCCC1 (stereo not drawn) was tested, and the Tm shift relative to glycine control was -0.64% (inactive). For C=C(C)COc1ccc(-c2ncncc2-c2ccc(OC)cc2)c(O)c1, the Tm shift relative to glycine control was -1.75% (inactive). In the case of O=C(CNC(=O)c1ccc(Br)o1)Nc1ccccc1, the Tm shift relative to glycine control is reported as 2.09% (inactive). In the case of O=c1ccn([C@@H]2O[C@H](CNS(=O)(=O)c3cc4ccccc4s3)[C@@H](O)[C@H]2O)c(=O)[nH]1, the Tm shift relative to glycine control is reported as -1.03% (inactive). CC(C)OCCCNC(=O)C1CC(=O)N(C2CCCCCCC2)C1 (stereo not drawn) was tested, and the Tm shift relative to glycine control was 2.24% (inactive). COc1ccc(S(=O)(=O)N(C)C[C@H]2Oc3c(NC(=O)Nc4ccc5c(c4)OCO5)cccc3C(=O)N([C@H](C)CO)C[C@@H]2C)cc1 was tested, and the Tm shift relative to glycine control was -34% (inactive). With O=C(N/N=C/c1ccc(OC(=O)c2ccccc2Cl)cc1)c1ccc(O)cc1 the Tm shift relative to glycine control was 24.6% (active). For CCN([C@H](CO)C(C)C)S(=O)(=O)c1ccccc1Br, the Tm shift relative to glycine control was -1.23% (inactive). In the case of CCc1nc(SCC(=O)NNC(=O)c2ccc(C)cc2)c2ccccc2n1, the Tm shift relative to glycine control is reported as -0.6% (inactive). CCCCCN(C(=O)NC(=O)Nc1ccccc1C)S(C)(=O)=O was tested, and the Tm shift relative to glycine control was -1.26% (inactive). COc1ccc2[nH]c3c(C)c4cc[n+](C)cc4c(C)c3c2c1 was tested, and the Tm shift relative to glycine control was -0.08% (inactive). With CCN(CC)CCCC(C)n1c2nc(=O)[nH]c(=O)c-2nc2cc(Cl)ccc21 (stereo not drawn) the Tm shift relative to glycine control was -386% (inactive). For O=C(NCCC1CCCCN1S(=O)(=O)c1cccs1)C(=O)Nc1ccc(F)cc1F (stereo not drawn), the Tm shift relative to glycine control was 1.11% (inactive). For Cc1c(-c2ccccc2)n[nH]c1C(=O)N=Nc1c(O)[nH]c2ccccc12, the Tm shift relative to glycine control was 13.9% (active). With COc1ccc(C)cc1N(C(=O)Cn1nnc(-c2ccc(C)o2)n1)C(C(=O)NC1CCCC1)c1ccncc1 (stereo not drawn) the Tm shift relative to glycine control was 0.19% (inactive). In the case of CNS(=O)(=O)c1ccc(NC(=O)Nc2ccc3c(c2)OCO3)cc1, the Tm shift relative to glycine control is reported as 11.2% (active). For c1ccc(C(=NNc2nc3ccccc3s2)c2ccccn2)cc1, the Tm shift relative to glycine control was -7.5% (inactive). With CCCCC(=O)N(c1ccc(OC)cc1)C1C=CS(=O)(=O)C1 (stereo not drawn) the Tm shift relative to glycine control was -8.09% (inactive). For CCC(=O)c1ccc(OCC(=O)Nc2ccc3nc(C)sc3c2)cc1, the Tm shift relative to glycine control was 0.32% (inactive). With O=C1CC(NNc2ccccc2)C(=O)N1c1cccc(Cl)c1 (stereo not drawn) the Tm shift relative to glycine control was -0.68% (inactive). O=S(=O)(Nc1ccc(-n2cnnn2)cc1)c1ccc(Cl)cc1 was tested, and the Tm shift relative to glycine control was 0.42% (inactive). Cn1cc(Cl)c(C(=O)NNC(=S)Nc2cccc(Cl)c2)n1 was tested, and the Tm shift relative to glycine control was -11.3% (inactive). For Cc1ccc(O)c(NC(=S)NC(=O)COc2ccc(Br)cc2)c1, the Tm shift relative to glycine control was 16.9% (active). For CC1CCN(c2ccc(-c3ccc(NC(=O)c4ccco4)cc3)nn2)CC1, the Tm shift relative to glycine control was 5.6% (inactive). For CCCN(C(=O)c1nc2nccc(C)n2n1)c1c(N)n(Cc2ccccc2)c(=O)[nH]c1=O, the Tm shift relative to glycine control was -5.77% (inactive). In the case of OCC[C@H]1C[C@H](O)[C@@H](O)[C@]2(CCc3ccccc3O2)O1, the Tm shift relative to glycine control is reported as 1.78% (inactive). With COc1cc(NC(=O)CCNC(=O)Cn2ccc3ccccc3c2=O)cc(OC)c1OC the Tm shift relative to glycine control was 1.09% (inactive). In the case of COc1ccc(C(=O)Nc2cccc(S(C)(=O)=O)c2)cc1, the Tm shift relative to glycine control is reported as 4.52% (inactive). With CC(C)Sc1nnc([C@H](Cc2ccccc2)NC(=O)OC(C)(C)C)o1 the Tm shift relative to glycine control was 32.2% (active). For O=C(CCN1C(=O)C2C3C=CC(C3)C2C1=O)Oc1ccc2ccccc2c1 (stereo not drawn), the Tm shift relative to glycine control was -2.31% (inactive). In the case of O=C(Nc1c(Br)cc2c(c1Br)Cc1cc([N+](=O)[O-])ccc1-2)C(Cl)Cl, the Tm shift relative to glycine control is reported as -1.4% (inactive). With COc1cccc(CNC(=O)c2nnn(CC(=O)Nc3cc(C)ccc3C)c2N)c1 the Tm shift relative to glycine control was 11.9% (active). For O=C(COC(=O)c1ccco1)Nc1ccc(Cl)cn1, the Tm shift relative to glycine control was -4.19% (inactive). With Cc1ccc(O/C=C2\OC(=O)c3ccccc32)cc1 the Tm shift relative to glycine control was 49.4% (active). COC(=O)C1CCN(C(=O)c2ccc3oc(Cc4ccc(Cl)cc4)nc3c2)CC1 was tested, and the Tm shift relative to glycine control was 0.94% (inactive). For Oc1ccc(-c2nncn2-c2ccccc2)cc1, the Tm shift relative to glycine control was -3.14% (inactive). For Cc1ccc(S(=O)(=O)N(C)c2ccc(OCC(=O)OCC(=O)N(CC#N)c3ccccc3)cc2)cc1, the Tm shift relative to glycine control was 2.35% (inactive). For COC(=O)[C@]1(Cc2ccccc2)N[C@H](CN(C)S(=O)(=O)c2ccc(OC(F)(F)F)cc2)[C@@H]2C(=O)N(C)C(=O)[C@@H]21, the Tm shift relative to glycine control was -3.1% (inactive). For O=C(NCCOc1ccccc1Cl)C(=O)Nc1ccccc1, the Tm shift relative to glycine control was -4.63% (inactive). For CCCc1c(C(=O)N/N=C(\C)CCc2ccc(OC)cc2)nnn1-c1nonc1N, the Tm shift relative to glycine control was 0.47% (inactive). In the case of COc1ccccc1CC(=O)Nc1ccc([N+](=O)[O-])cc1OC, the Tm shift relative to glycine control is reported as 10.2% (active). In the case of O=C(COc1cccc(-n2cnnn2)c1)NCCC1=CCCCC1, the Tm shift relative to glycine control is reported as -4.1% (inactive). In the case of C/C(Cl)=C\Cn1c(Nc2cccc(C)c2)nc2c1c(=O)n(C)c(=O)n2C, the Tm shift relative to glycine control is reported as 18.4% (active). For CCN1C(=O)C(C(=O)NC(C)c2ccccc2)C2CC1(C)Oc1ccccc12 (stereo not drawn), the Tm shift relative to glycine control was -1.26% (inactive). With CCCC(=O)NC(=S)Nc1ccc(CN2CCOCC2)cc1 the Tm shift relative to glycine control was 1.2% (inactive). In the case of O=C1CSC(c2cccc(F)c2)N1c1ccc(O)cc1 (stereo not drawn), the Tm shift relative to glycine control is reported as -2.36% (inactive). For O=c1c2ccccc2nc2n1C(CSCc1ccccc1)CS2 (stereo not drawn), the Tm shift relative to glycine control was -1.4% (inactive). CC(=O)Nc1ccc(C(=O)/C=C/c2ccc[nH]2)cc1 was tested, and the Tm shift relative to glycine control was 19.4% (active). With COc1ccc(OC)c(-c2csc(NC(=O)C3=NNC(=O)CC3)n2)c1 the Tm shift relative to glycine control was -2.68% (inactive). O=C(c1ccc(F)cc1)c1c[nH]c(C(=O)NCc2cccnc2)c1 was tested, and the Tm shift relative to glycine control was -1.06% (inactive). For COc1ccc(Br)c2c1C(=O)CC2, the Tm shift relative to glycine control was 2.15% (inactive). With O=C1c2ccccc2C(O)N1Cc1ccccc1 (stereo not drawn) the Tm shift relative to glycine control was 0.38% (inactive). COc1ccccc1C1C(C#N)=C(N)Oc2c1c(-c1ccccc1)nn2-c1ccccc1 (stereo not drawn) was tested, and the Tm shift relative to glycine control was 22.2% (active). For Cn1nnnc1SCC(=O)N1CCN(C(c2ccccc2)c2ccccc2)CC1, the Tm shift relative to glycine control was 11% (active). In the case of CCOC(=O)C1CCN(C(=O)c2cccc(S(=O)(=O)N(CC)c3ccccc3)c2)CC1, the Tm shift relative to glycine control is reported as 0.33% (inactive). For CC[C@]12c3[nH]c4ccc(OC)cc4c3CCN1C(=O)C(CC(=O)NCCN1CCOCC1)C[C@@H]2C(=O)N1CCN(C(=O)C2CC2)CC1 (stereo partly drawn), the Tm shift relative to glycine control was -2.01% (inactive). With Cc1ccc(C(=O)Cn2cc([N+](=O)[O-])nc2C)cc1 the Tm shift relative to glycine control was 2.36% (inactive). N/C(=N\S(=O)(=O)c1cc(C(F)(F)F)cc(C(F)(F)F)c1)c1cccs1 was tested, and the Tm shift relative to glycine control was -1.45% (inactive). For COCCNC(=O)Cn1cc(C(=O)c2cccs2)c2ccccc21, the Tm shift relative to glycine control was 4.81% (inactive). With NS(=O)(=O)c1ccc(Nc2nc(-c3ccccc3)cs2)cc1 the Tm shift relative to glycine control was 15.5% (active). For O=C(Nc1ccc(NC(=O)c2ccco2)c(Cl)c1)c1cccc([N+](=O)[O-])c1, the Tm shift relative to glycine control was 24.7% (active). In the case of Cc1cc(Cl)ccc1OCCCC(=O)NCc1ccncc1, the Tm shift relative to glycine control is reported as 21.3% (active). For COC(=O)CNS(=O)(=O)c1ccc(Cc2ccc(S(=O)(=O)NCC(=O)OC)cc2)cc1, the Tm shift relative to glycine control was 1.25% (inactive). Cc1cccc(NC(=O)NC(=S)NC(=O)c2ccccc2)c1 was tested, and the Tm shift relative to glycine control was 20.6% (active). In the case of CC1=CC=CC2=N/C(=N\S(=O)(=O)c3ccc(F)cc3F)c3ccccc3CN12, the Tm shift relative to glycine control is reported as -0.65% (inactive). With COc1ccc(C(=O)NCc2nnc(SCC(=O)NC3=NCCS3)n2C)cc1 the Tm shift relative to glycine control was -1.86% (inactive). In the case of CS(=O)(=O)N(Cc1ccccc1)c1ccc(C(=O)NN=C2CCCCCC2)cc1, the Tm shift relative to glycine control is reported as 0.85% (inactive). In the case of Cc1cc(C)cc(NC(=O)CSc2ccccc2)c1, the Tm shift relative to glycine control is reported as 0.84% (inactive). In the case of O=C(Nc1ccc(OCC(=O)N2CCOCC2)cc1)c1cc(F)c(F)cc1Cl, the Tm shift relative to glycine control is reported as -1.28% (inactive). For COc1cc2[nH]c(=S)n(Cc3ccc(F)cc3)c(=O)c2cc1OC, the Tm shift relative to glycine control was 16.4% (active). CCC(=O)Nc1nc(C)c(C(=O)Nc2cccc(Cl)c2)s1 was tested, and the Tm shift relative to glycine control was 0.19% (inactive). With Fc1ccc(/C=N/n2c(COc3ccccc3)n[nH]c2=S)cc1 the Tm shift relative to glycine control was -0.74% (inactive). For COc1ccc(S(=O)(=O)Nc2ccccc2C(=O)N2CCCC2)cc1C, the Tm shift relative to glycine control was 2.36% (inactive). In the case of O=C(Cc1ccccc1)Nc1ccc(C(=O)Nc2ccccc2C(=O)O)cc1, the Tm shift relative to glycine control is reported as 0.78% (inactive). C[C@@H](C(=O)N1CCNCC1)n1cc(CCC(=O)O)nn1 was tested, and the Tm shift relative to glycine control was 1.39% (inactive). CNc1ccc(SC#N)cc1 was tested, and the Tm shift relative to glycine control was -0.62% (inactive). O=C(CSc1c2c(nc3ccc(Cl)cc13)CCCC2)NCc1ccco1 was tested, and the Tm shift relative to glycine control was 0.25% (inactive). COc1ccccc1NC(=O)Nc1nnc(Cc2ccc(F)cc2)s1 was tested, and the Tm shift relative to glycine control was -6.85% (inactive). S=C(Nc1ccc(Br)cc1)NC1CCN(Cc2ccccc2)CC1 was tested, and the Tm shift relative to glycine control was -2.33% (inactive). With COc1ccc(-n2nc(C(=O)NCC(=O)N3CCCCCC3)c3ccccc3c2=O)cc1Cl the Tm shift relative to glycine control was -2.28% (inactive). In the case of COC(=O)c1ccc(NC(=O)c2cc(Cl)ccc2OC)cc1, the Tm shift relative to glycine control is reported as -3.8% (inactive). For CC(C)(C)N(CC#CCC(O)(c1ccccc1)C1CCCC1)CCO (stereo not drawn), the Tm shift relative to glycine control was 14.9% (active). In the case of NC(=O)C1CC(=O)N(c2ccc(OCC(=O)NCc3ccccc3)cc2)C1 (stereo not drawn), the Tm shift relative to glycine control is reported as -0.09% (inactive). In the case of O=C(CCC(=O)c1cccs1)Nc1nc2ccccc2s1, the Tm shift relative to glycine control is reported as -1.65% (inactive). For O=C(NNC(=O)c1ccc(-n2cncn2)c([N+](=O)[O-])c1)c1ccccc1, the Tm shift relative to glycine control was 3.86% (inactive). For O=C(Nc1cccnc1Cl)c1cc(-c2cccc(Cl)c2)on1, the Tm shift relative to glycine control was -2.35% (inactive). With C=CCNC(=O)C1CC2c3ccccc3C1c1ccccc12 (stereo not drawn) the Tm shift relative to glycine control was 1.25% (inactive). For C#CCOCCOCCOCCNc1nc(N2CCN(C(=O)Cn3cc(CCCCN)nn3)CC2)nc(N2CCN(C(=O)[C@H](CCCCN)n3cc(CCC(=O)O)nn3)CC2)n1, the Tm shift relative to glycine control was 1.78% (inactive). With CC(C)NC(=O)NC(=O)CSc1nnc(-c2ccccc2F)n1N the Tm shift relative to glycine control was -0.64% (inactive). With CCC(C)(C)n1nnnc1CN1CCN(c2nc3ccc(C)cc3cc2C#N)CC1 the Tm shift relative to glycine control was 0.62% (inactive).
